Compound activity from PubChem BioAssay.
ERAP1 HTS inh = ERAP1 (human) enzyme inhibition; Q9NZ08; recombinant ERAP1, Leu-AMC fluorescence, 60 min; inhibition, % at 10.7 µM; actives 0.15% (n = 340,000); AID 652197;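 active means mean replicate inhibition of at least 30%, or all replicates individually reaching that 30% level; inactive means mean below 30% and not every replicate reaching it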
DENV2 CPE = protects cells from dengue virus 2 cytopathic effect | DENV2-infected cells, cytopathic effect rescue, plate reader | CPE inhibition, % at 9.99 µM | actives 1.7% (n = 350,000) | AID 651640; in the data active means CPE inhibition above about 20%, passing the limit was not always enough; inconclusive means no clear call, values can overlap the other calls; tested in BHK-21 cells
RAD52 inh = RAD52 (human) annealing inhibition; P43351; recombinant RAD52 DNA annealing, FRET fluorescence; inhibition, % at 18.7 µM; actives 0.46% (n = 360,000); AID 651710;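 active means every replicate showing at least 50% inhibition; inconclusive means mean inhibition at least 50% but not in every replicate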
FGF22 binding = binders of recombinant human FGF22 by thermal shift | SYPRO orange fluorescence; percent of sucrose octasulfate shift, DMSO zero | activity (Tm shift, normalised), % at 9.99 µM | actives 1.5% (n = 340,000);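 active means mean Tm shift, scaled 0 neutral to 100 positive control, at about 1.3% or above, every replicate too, limit read from the data; inconclusive means no clear call, values can overlap the other calls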
Target sequence (Q9HCT0 whole entry, looked up): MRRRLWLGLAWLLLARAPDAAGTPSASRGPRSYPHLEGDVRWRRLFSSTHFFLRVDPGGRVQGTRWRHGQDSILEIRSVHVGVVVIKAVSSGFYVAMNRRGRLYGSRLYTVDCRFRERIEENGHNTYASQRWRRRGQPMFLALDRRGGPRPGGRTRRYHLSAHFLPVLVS
AF4-AF9 inh = MLL-AF4/AF9 protein interaction inhibition; inhibition, % at 10 µM; actives 0.47% (n = 350,000); AlphaScreen, biotin-AF4 peptide binding to FLAG-AF9;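 active means every replicate reaching a set inhibition limit, whatever the replicate mean, cut at about 25% in these data; inconclusive means mean inhibition reaches that limit but some replicates miss it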
Each line names hits and unclear results; the compound was inactive in the other large screens; ! = repeats disagree. In the library only some 4% were active in any assay of this set; here they are far more common.

CC(C)NC(=O)N(C)C[C@@H]1Oc2ncc(-c3cccc(C#N)c3)cc2C(=O)N([C@H](C)CO)C[C@H]1C	none
COc1ccc2c3c([nH]c2c1)[C@H](CO)N(C(=O)Nc1ccc(F)cc1)CC31CN(Cc2ccc(F)cc2)C1	none
FC(F)(F)c1cccc(NC(=S)N2CCN(c3ccccn3)CC2)c1	FGF22 binding 43.6
CC(C)(C)NC(=O)COC(=O)c1ccc(Cl)nc1	FGF22 binding 43
COc1ccc(NC(=O)Nc2ccc3c(c2)[C@@H]2C[C@@H](CC(=O)NCCc4ccccc4)O[C@@H](CO)[C@@H]2O3)cc1	none
C[C@@H]1CN([C@H](C)CO)S(=O)(=O)c2ccc(C3=CCCC3)cc2O[C@H]1CN(C)C(=O)C1CCC1	none
Cc1cc(OC(=O)c2cc([N+](=O)[O-])ccc2Cl)c([N+](=O)[O-])c(=O)[nH]1	AF4-AF9 inh 47.3
N#C[C@H]1[C@H](c2ccccc2C2=CCCCC2)[C@@H](CO)N1S(=O)(=O)c1cccc(F)c1	DENV2 CPE 31.2 (no result: FGF22 binding)
CCOc1cc(N2CCOCC2)c(OCC)cc1NC(=O)[C@H](C)NC(=O)c1ccco1	DENV2 CPE 37.5
COc1ccc(Oc2nc(-c3ccccc3)ncc2C(=O)O)cc1	FGF22 binding 43.0
CCOC(=O)C1(CCOC)CCN(C2C3CC4CC(C3)CC2C4)CC1 (centres undefined)	FGF22 binding 43.3
CN(C)CCN(C(=O)c1ccc2c(c1)OCCO2)c1nc2cc3c(cc2s1)OCO3	none
O=C(c1cccnc1)N1N=C(C2CC2)CC1(O)C(F)(F)F (centres undefined)	FGF22 binding 44.1
C[C@@H]1CN([C@H](C)CO)S(=O)(=O)c2ccc(C#C[C@@H](C)O)cc2O[C@H]1CN(C)C(=O)CN(C)C	none
COC(=O)C[C@H]1CC[C@@H]2[C@@H](COc3ccc(NC(=O)Nc4ccc(C)cc4)cc3C(=O)N2C)O1	none
O=C1N/C(=N\S(=O)(=O)Cc2ccccc2)S/C1=C/c1cccc([N+](=O)[O-])c1	none
CNC[C@@H]1OCc2ccccc2-c2c(n(C)c3ccccc23)C(=O)N([C@H](C)CO)C[C@@H]1C	DENV2 CPE 32.6!
COCCCNc1cc(C)nc2ccccc12	none (no result: DENV2 CPE, FGF22 binding, AF4-AF9 inh)
O=C1CC2c3ccccc3C1C1C(=O)N(CCc3ccccc3)C(=O)C21 (centres undefined)	FGF22 binding 43
CCC(=O)N1CC2(CN(Cc3ccncc3)C2)c2c(n(C)c3cc(OC)ccc23)[C@@H]1CO	none
Cc1ccc2oc(=O)c3cnn(CC(=O)NCCN(C)C)c3c2c1	none
CO[C@@H](CN(C)C(=O)C1CC1)[C@H](C)CN(C(=O)Nc1ccc(C(F)(F)F)cc1)[C@@H](C)CO	none
O=C(Nc1cccc(F)c1)N1CC(=O)N2[C@H](CO)[C@@H](c3ccc(Br)cc3)[C@@H]2C1	none
C=C1c2cccc(O)c2C(O)=C2C(=O)[C@]3(O)C(O)=C(C(N)=O)C(=O)[C@@H](N(C)C)[C@@H]3[C@@H](O)[C@H]12	ERAP1 HTS inh 35
Cc1ccc(S(=O)(=O)N/N=C/c2ccc(O)cc2O)cc1[N+](=O)[O-]	none (no result: ERAP1 HTS inh)
C[C@@H]1CCCCO[C@H](CN(C)Cc2ccncc2)[C@@H](C)CN([C@H](C)CO)C(=O)c2cc(NC(=O)c3ccncc3)ccc2O1	none
Cc1cccc(C)c1NC(=O)C1(C)CSCC(=O)N1Cc1cccc(C(F)(F)F)c1 (centres undefined)	DENV2 CPE 34 (no result: AF4-AF9 inh)
